Compounds with a hit are over-represented: about 3.4% of the library has one in this group of screens.
MITF inh – human MITF inhibition, primary screen; O75030; AlphaScreen MITF homodimerization, bead proximity signal; inhibition, % at 2.6 µM; 650,000 compounds, 0.91% hits; in the data active = inhibition above about 50%;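 note: 0% = vehicle wells with protein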
Target sequence (O75030 whole entry, looked up): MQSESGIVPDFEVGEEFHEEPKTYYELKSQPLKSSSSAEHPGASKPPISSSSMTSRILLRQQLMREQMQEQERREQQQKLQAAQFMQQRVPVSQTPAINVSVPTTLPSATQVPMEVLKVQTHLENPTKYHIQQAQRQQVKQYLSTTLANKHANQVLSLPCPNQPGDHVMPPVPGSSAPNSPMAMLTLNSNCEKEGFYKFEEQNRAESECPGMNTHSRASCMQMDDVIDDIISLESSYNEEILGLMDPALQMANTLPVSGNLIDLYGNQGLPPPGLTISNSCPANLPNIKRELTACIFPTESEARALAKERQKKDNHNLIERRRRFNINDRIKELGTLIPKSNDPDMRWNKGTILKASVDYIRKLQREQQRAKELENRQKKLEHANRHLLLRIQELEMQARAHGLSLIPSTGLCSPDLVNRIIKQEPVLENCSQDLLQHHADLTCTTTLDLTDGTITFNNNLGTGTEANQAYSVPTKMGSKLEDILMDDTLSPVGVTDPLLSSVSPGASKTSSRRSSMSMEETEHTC
TEAD-YAP inh – TEAD-YAP interaction inhibition. HEK-TIYL cells, TEAD-Gal4/YAP UAS-luciferase luminescence. inhibition, % at 9.12 µM. 640,000 compounds, 1.4% hits; in the data active = inhibition above about 32%;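 note: 0% = median of test compound wells and 100% = reference inhibitor wells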
FBW7 activator – activators of human E3 ligase FBW7; AID 1259310; AlphaScreen FBW7–phospho-cyclin E peptide binding, activator screen; normalized activity (activation), % at 26.1 µM; Q969H0; 650,000 compounds, 0.13% hits; in the data active = normalized activity above about 1.9%;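 note: purified mutant Fbw7 with reduced substrate affinity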
GPR151 activ – activators of human GPR151; Q8TDV0; PathHunter beta-arrestin GPR151 cells, luminescence; activation, % at 11.2 µM; 650,000 compounds, 1% hits; AID 1508602; in the data active = activation above about 4.9%;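 note: 0% = median of compound wells and 100% = cells with positive control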
An asterisk follows results filed as active.

SMILES	MITF inh	TEAD-YAP inh	FBW7 activator	GPR151 activ
Cc1ccccc1S(=O)(=O)Cc1ccc(C(=O)N2CCCCC2)o1	8	-2	0	0
Cc1ccc(N(C(C)C(=O)NC2CCCCCC2)S(C)(=O)=O)cc1C (configuration not stated)	5	4	0	0
c1cc2[nH]snc2c2nc(C3CC3)nc12	18	38*	0	-1
NC(=O)N/N=C/c1ccc(OCc2ccc(Cl)cc2Cl)cc1	-11	-9	0	0
Cc1ccc(O)c(NC(=O)c2ccc(N3C(=O)c4ccc([N+](=O)[O-])cc4C3=O)cc2)c1	-26	55*	0	0
CCCCN1C(=O)C(=O)N(CC(=O)Nc2ccc(F)c(Cl)c2)C1=O	-5	-4	0	1
Cc1cccc(C)c1OCC(=O)N/N=C/c1ccccc1O	13	51*	0	1
COc1ccc(NC(=O)NC(=O)c2c(Cl)ccc(Cl)c2OC)cc1	-1	38*	0	-2
O=C(NC1c2ccccc2-c2ccccc21)c1ccccc1	-18	-2	0	0
COc1ccc(/C=C2\SC(=O)N(CC(=O)Nc3ccc(C)cc3)C2=O)cc1OC	12	0	1	-1
Cc1cc(CSc2nnc(-c3ccccc3)n2C)oc1C(=O)O	27	2	0	0
CCCC(=O)Nc1cc(C(F)(F)F)cc(C(F)(F)F)c1	-17	-1	0	0
Nc1ccc(-c2nc3ccc(C(=O)O)cc3s2)cc1	-10	75*	0	-9
O=C(COC(=O)Cn1c(C(F)(F)F)nc2ccccc21)NCCN1C(=O)CSC1=O	5	2	0	2
CCN(CC)S(=O)(=O)c1ccc(NC(=O)C(C)Oc2ccc(Cl)cc2Cl)cc1 (configuration not stated)	4	-4	0	1
CC[n+]1ccc(/C=C2\C=Cc3ccccc3N2C)cc1	2	85*	0	0
NC(=O)c1ccc(-c2nc(NCc3cccnc3)c3ncn(-c4ccccc4)c3n2)cc1	2	55*	0	0
O=C(COc1ccccc1)Nc1ccc(Oc2ccc3c(c2)C(=O)NC3=O)cc1	8	51*	0	-1
Cc1ccc2c(c1)C(=Nc1ccc(I)cc1)C(=O)N2	21	-9	2.1*	-1
CCOC(=O)N1CCC(NCCNC(=O)c2ccc(F)cc2)CC1	28	2	0	1
CC1=NOC(=O)/C1=C/c1ccccc1OS(=O)(=O)c1ccc(C)cc1	70*	5	0	0
CCC(C)OC(=O)C1=C(C)NC2=C(C(=O)CC(c3ccccc3)C2)C1c1cccc2ccccc12 (configuration not stated)	6	9	2.2*	0
CCOC(=O)CN1C(=O)c2ccccc2S1(=O)=O	-2	0	0	0
Cc1ccc(-n2nnnc2Sc2ccc([N+](=O)[O-])cc2C#N)cc1	5	45*	0	-1
CCC(C)NCCOCCOc1ccc(C)cc1 (configuration not stated)	49	10	0	0
SMILES	MITF inh	TEAD-YAP inh	FBW7 activator	GPR151 activ
COc1ccc(S(=O)(=O)/N=C2/C=C(Nc3ccccc3OC)C(=O)c3ccccc32)cc1	57*	-3	0	-2
COCc1cc(C)nc2sc(C(=O)NCc3ccccc3)c(N)c12	-1	-3	0	2
CN(C(=O)N1CCN(C(=O)N(C)c2ccccc2)CC1)c1ccccc1	14	1	0	-1
Cc1cc(C)n(-c2ncc(-c3ccc([N+](=O)[O-])cc3)cn2)n1	-4	59*	0	-1
Cc1nn(-c2ccccc2)c(Cl)c1C(=O)Nc1ccc(C(=O)NCc2cccnc2)cc1	25	39*	0	-1
CC(=O)N1CCc2cc(S(=O)(=O)NC(CC(C)C)C(=O)NCc3ccccc3)ccc21 (configuration not stated)	-11	-2	0	1
COc1cccc(NC(=O)c2cnc(N3CCN(c4ncccn4)CC3)c3ccccc23)c1	1	20	0	-1
O=C(Nc1ccc2c(c1)OCCO2)c1ccc(C(=O)Nc2ccc3c(c2)OCCO3)nc1	12	65*	0	3
CC(=O)Nc1nc(-c2ccc3c(c2)CCN3S(C)(=O)=O)c(C)s1	11	52*	0	1

Assay outcomes: PubChem, The Scripps Research Institute Molecular Screening Center
